The structures appear in SMILES notation. Some of the results follow. Where a call stands in place of a potency, no number is given. Inconclusive results are not listed. Active and inactive are the calls of the source. The call rests on the fitted dose curve; in most records, active means well fitted inhibition curve with a large enough effect; inconclusive means small, poorly fitted or top-dose-only effect; inactive means no such curve, though single readings can be large or run the other way.

Regulator of G-protein signaling 12 (Homo sapiens), sequence (O14924 whole entry, looked up): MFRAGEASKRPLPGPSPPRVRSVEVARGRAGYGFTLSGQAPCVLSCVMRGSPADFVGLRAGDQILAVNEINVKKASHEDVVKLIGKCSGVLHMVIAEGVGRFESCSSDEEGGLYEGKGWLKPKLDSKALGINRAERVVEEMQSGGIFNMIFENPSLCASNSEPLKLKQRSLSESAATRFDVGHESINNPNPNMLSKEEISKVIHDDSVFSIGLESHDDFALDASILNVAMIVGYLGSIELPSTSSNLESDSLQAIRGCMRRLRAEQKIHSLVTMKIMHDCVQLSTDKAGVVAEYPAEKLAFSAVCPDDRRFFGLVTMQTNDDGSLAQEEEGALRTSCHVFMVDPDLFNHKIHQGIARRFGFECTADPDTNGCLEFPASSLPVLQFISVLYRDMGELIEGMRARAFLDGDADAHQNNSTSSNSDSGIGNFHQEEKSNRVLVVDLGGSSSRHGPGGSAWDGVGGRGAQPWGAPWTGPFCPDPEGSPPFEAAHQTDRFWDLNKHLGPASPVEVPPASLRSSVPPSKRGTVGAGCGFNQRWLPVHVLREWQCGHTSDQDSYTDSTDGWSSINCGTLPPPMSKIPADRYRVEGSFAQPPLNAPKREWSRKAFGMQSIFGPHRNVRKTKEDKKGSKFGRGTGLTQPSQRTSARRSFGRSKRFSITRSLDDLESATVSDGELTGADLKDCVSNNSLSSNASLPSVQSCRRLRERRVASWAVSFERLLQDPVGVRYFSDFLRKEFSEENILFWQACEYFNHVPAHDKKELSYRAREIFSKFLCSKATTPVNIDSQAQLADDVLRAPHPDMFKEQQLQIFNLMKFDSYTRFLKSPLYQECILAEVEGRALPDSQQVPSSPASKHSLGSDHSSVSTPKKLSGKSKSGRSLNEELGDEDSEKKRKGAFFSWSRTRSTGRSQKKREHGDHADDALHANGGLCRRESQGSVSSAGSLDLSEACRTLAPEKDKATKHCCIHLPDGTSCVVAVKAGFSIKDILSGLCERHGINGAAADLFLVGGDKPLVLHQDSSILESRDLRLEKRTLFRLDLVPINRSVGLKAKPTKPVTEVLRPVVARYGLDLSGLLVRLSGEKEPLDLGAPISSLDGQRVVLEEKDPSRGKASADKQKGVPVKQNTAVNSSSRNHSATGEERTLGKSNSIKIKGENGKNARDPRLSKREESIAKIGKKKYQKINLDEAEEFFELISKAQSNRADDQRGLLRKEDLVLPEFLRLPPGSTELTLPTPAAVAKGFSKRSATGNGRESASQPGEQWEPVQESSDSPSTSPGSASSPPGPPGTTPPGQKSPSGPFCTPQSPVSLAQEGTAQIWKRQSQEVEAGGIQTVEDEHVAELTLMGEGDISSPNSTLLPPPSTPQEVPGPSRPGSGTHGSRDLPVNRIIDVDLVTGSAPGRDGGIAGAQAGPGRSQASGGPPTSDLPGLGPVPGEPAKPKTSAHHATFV

The test has as its target Regulator of G-protein signaling 12 (Homo sapiens) (UniProt O14924). Briefly: Confirmation qHTS Assay for Inhibitors of RGS12 GoLoco Motif Activity (Red Fluorophore). The following applies: Gai1/rhodamine-RGS12 GoLoco peptide fluorescence polarization; series mostly up to 57.1 µM. From the text:
G-protein-coupled receptors (GPCRs) are major targets for drug discovery. The regulator of G-protein signaling (RGS)-protein family has important roles in GPCR signal transduction. RGS proteins contain a conserved RGS-box, which is often accompanied by other signaling regulatory elements. RGS proteins accelerate the deactivation of G proteins to reduce GPCR signaling; however, some also have an effector function and transmit signals. Combining GPCR agonists with RGS inhibitors should potentiate responses, and could markedly increase the agonist's regional specificity. The diversity of RGS proteins with highly localized and dynamically regulated distributions in brain makes them attractive targets for pharmacotherapy of central nervous system disorders. […] A complex of Gai1 and fluorescently labeled G-alpha-binding peptide (the "GoLoco motif") derived from RGS12 is incubated with library members. Inhibitors of the binding are detected by a decrease in the fluorescence polarization (FP) of the fluorophore. Protein was supplied by Prof. David Siderovski, University of North Carolina at Chapel Hill. This BioAssay is a confirmatory run of primary qHTS protocol (AID: 880). See following reference for more details: Kimple AJ, et al. Comb Chem High Throughput Screen. 2008 Jun;11(5):396-409. Assay Submitter: Siderovski, David P, University of North Carolina at Chapel Hill Screening Center PI: Austin, C.P. Screening Center: NIH Chemical Genomics Center [NCGC] NIH Grant: NS053754-01
Reagents/Controls: Assay Buffer: 10 mM Tris-HCl, 150 mM NaCl, 0.1 mM GDP (prepared fresh), and 0.05% NP40 at pH 7.5. […] 15 nM Rhodamine labeled peptide/25 nM protein in columns 1, 2, 5 - 48. Titration of unlabeled peptide control ([H][…][NH2], custom synthesized and HPLC-purified by Tufts University Core Facility) from 20 mM, then 1:2 dilution, 16-point in duplicate, pin-transferred to column 2, rows 1 to 32. Column 1 is neutral. Rhodamine-labeled peptide (Rhodamine-[…]-NH2) was custom-synthesized and HPLC-purified by Invitrogen (Carlsbad, CA). Assay Steps. Four uL of reagents were dispensed to 1536-well Greiner black solid-bottom plates. Compounds and controls (23 nL) were transferred via Kalypsys PinTool. The plates were incubated for 10 min at room temperature, and then read on ViewLux (Perkin-Elmer) High-throughput CCD imager using BODIPY for the rhodamine-labeled decapeptide probe. During dispense, reagent bottles were kept submerged into 4 deg C water bath and all liquid lines were covered with aluminum foil to minimize probe and protein degradation. All screening operations were performed on a Kalypsys robotic system (Kalypsys, Inc., San Diego, CA) containing one RX-130 and two RX-90 anthropomorphic robotic arms.
In the case of `O=C(Nc1cccc(Nc2nccc(Nc3cccc(C(F)(F)F)c3)n2)c1)C1CC1`, the Potency result is “inactive”. For the molecule `Cc1cc2nc3c(=O)n(Cc4ccccc4)c(=O)[nH]c3nc2cc1N`, the Potency is 3.98 µM (active). Consider `Cc1nn(C)cc1N1C(=O)c2cccc3c(N)ccc(c23)C1=O`, for which the Potency is 14.1 µM (active). With `CCn1c(SCC(=O)NCc2ccco2)nnc1-c1ccc(N)cc1` the entry was “inactive”.
